Screens from PubChem BioAssay.
Tau fibril ThT: tau fibrillization inhibition (ThT binding) | AID 1460 | P10636 | actives 2.1% (n = 270,000) | recombinant tau K18 P301L, heparin-induced fibrillization, ThT fluorescence | Potency, µM (highest dose often 57.4 µM), most hits filed as inhibitors; also: nearly all actives have a fitted effect of over 55% in size
Target sequence (P10636 561-689 P618L limits assumed): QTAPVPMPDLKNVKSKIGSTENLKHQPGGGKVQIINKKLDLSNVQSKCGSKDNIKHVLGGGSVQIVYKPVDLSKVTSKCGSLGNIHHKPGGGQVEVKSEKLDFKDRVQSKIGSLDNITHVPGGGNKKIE
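In this qHTS, human K18 P301L tau is incubated with compound and heparin for 6 hr at 37 C, and Thioflavin T fluorescence then reports fibril load.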
RORg inh: inhibitors of mouse ROR gamma transcriptional activity; P51450; Drosophila S2 Gal4-RORgamma UAS-luciferase reporter, 20 h; Potency, µM (doses to about 53.6 µM), actives largely listed as inhibitors; actives 5.4% (n = 310,000); AID 2551; also: nearly all actives have a fitted effect of over 60% in size
Target sequence (P51450 whole entry, looked up, the tested form may be a part): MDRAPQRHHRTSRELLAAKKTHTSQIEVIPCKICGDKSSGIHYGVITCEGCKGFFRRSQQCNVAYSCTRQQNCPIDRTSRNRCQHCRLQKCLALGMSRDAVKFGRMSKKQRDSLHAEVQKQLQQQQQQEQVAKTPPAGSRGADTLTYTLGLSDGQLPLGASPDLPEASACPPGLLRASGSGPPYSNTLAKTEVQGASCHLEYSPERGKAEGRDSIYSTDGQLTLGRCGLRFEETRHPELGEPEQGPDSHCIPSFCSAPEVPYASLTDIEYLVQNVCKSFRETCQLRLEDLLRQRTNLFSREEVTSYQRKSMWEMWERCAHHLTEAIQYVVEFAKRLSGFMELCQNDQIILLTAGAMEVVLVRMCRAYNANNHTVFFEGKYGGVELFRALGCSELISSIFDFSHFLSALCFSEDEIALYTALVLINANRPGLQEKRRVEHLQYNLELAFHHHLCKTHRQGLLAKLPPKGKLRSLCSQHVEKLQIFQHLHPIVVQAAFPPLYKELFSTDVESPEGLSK
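Stably transfected Drosophila Schneider cells are the test system, with ROR gamma fused to Gal4 and luciferase under UAS control; luminescence is read after 20 hr of 700 uM copper sulfate induction at ambient temperature.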
Tau fibril FP: tau fibrillization inhibition (FP); K18 P301L tau heparin fibrillization, Alexa594 FP, 6 h; Potency, µM (series often up to 57.7 µM), hits mostly inhibitors; actives 0.39% (n = 280,000); AID 1468; also: nearly all actives have a fitted effect of over 55% in size
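Quantitative HTS format: compounds meet 15 uM recombinant K18 P301L tau and Alexa 594-tau tracer in 100 mM sodium acetate pH 7; 20 uM heparin triggers fibrillization at 37 C over 6 hr; FP gives the signal.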
Gal4-VP16 FLuc: counter-screen for ROR gamma inhibitors: Gal4-VP16 reporter. Drosophila S2 Gal4-VP16 UAS-luciferase, luminescence, 20 h. Potency, µM (doses to about 53.6 µM), hits mostly inhibitors. actives 3.5% (n = 310,000);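 also: Gal4-VP16 expression switched on by copper sulfate through the metallothionein promoter; nearly all actives have a fitted effect of over 50% in size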
Tau fluor counter: counter-screen for tau fibril formation inhibitors. tau K18 P301L (four-repeat tau fragment) Alexa594 fluorescence, heparin fibrillization. Potency, µM (top dose mostly 57.7 µM). actives 0.93% (n = 280,000); also: nearly all actives have a fitted effect of over 55% in size
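Human K18 P301L tau (15 uM unlabeled plus 0.24 uM Alexa 594-labeled, final) in 100 mM sodium acetate pH 7 was mixed with compound and 20 uM heparin and incubated 6 hr at 37 C.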
Hits are given with their value; . = inactive; ? = inconclusive; / = not tested or not shown; [ ] = dose if it differs, or a comment. Rows were chosen to be rich in hits. Some 7.3% of all compounds tested hit in one or more screens of this group. Calls follow the shape of the dose curve; as a rule, active = well fitted curve in the direction sought with a large enough effect; inconclusive = small, poorly fitted or top-dose-only effect, or another doubt; inactive = no such curve, though single readings can be large; an effect the other way counts as inactive or inconclusive.

SMILES	Tau fibril ThT	RORg inh	Tau fibril FP	Gal4-VP16 FLuc	Tau fluor counter
COc1ccc(-c2nn(C)c3sc(C(=O)Nc4cc(OC)c(OC)c(OC)c4)cc23)cc1OC	?	/	?	/	2.51µM[quencher]
CC(=O)Nc1ccc(S(=O)(=O)Nc2cccc(-c3ccc(N4CCC(C)CC4)nn3)c2)cc1	.	/	?	/	?
Cc1onc(-c2ccccc2)c1-c1csc(N/N=C/c2ccccc2)n1	?	.	?	.	?
COc1cccc(OC)c1C(=O)NC(=S)N1CCCCC1c1cccnc1 (configuration not stated)	/	22µM	/	.	/
CN(CCO)c1ccc(-c2nn(C)c(=O)c3ccccc23)cc1[N+](=O)[O-]	?	.	.	.	.
COc1ccc(/C=C/C(=O)NC(=S)N2CCN(c3ccccn3)CC2)cc1	.	2.5µM	.	13µM	.
COc1ccc(/C=C2\CN(Cc3ccccc3)C/C(=C\c3ccc(OC)c(O)c3)C2=O)cc1O	/	15.8µM	/	?	/
CCOC(=O)c1c(C)n(C)c2cc([N+](=O)[O-])c(O)c([N+](=O)[O-])c12	8.91µM	.	.	.	.
Cc1[nH]n(C(N)=S)c(=O)c1N=Nc1ccc(S(=O)(=O)N2CCCC2)cc1	?	0.28µM	.	1.3µM	.
Cc1nn(-c2ccc(N3CCCC3)nn2)c(C)c1CCC(=O)NCc1ccc(F)cc1	.	/	.	/	.
NC(=O)[C@@H]1CCCN1C(=O)[C@H](Cc1cnc[nH]1)NC(=O)[C@@H]1CCC(=O)N1	/	.[10 µM]	/	.	/
CCCCNC(=S)NNC(=O)c1cccnc1	.	?	.	11.2µM	.
O=c1oc2cc(OCc3c(F)cccc3Cl)ccc2cc1-c1ccccn1	.	.	.	.	.
CCNC(=S)NNC(=O)c1cccs1	.	11.2µM	.	.	.
CCC(C)c1ccc(NC(=S)NC2CCN(Cc3ccccc3)CC2)cc1 (configuration not stated)	.	7.1µM	?	7.1µM	?
CC(=O)C1(C)CC2=C(CCCC2(C)C)CC1C (configuration not stated)	/	.	/	.	/
Cc1cc(OI)c(C(C)C)cc1-c1cc(C(C)C)c(OI)cc1C	.	.	.	.	.
CCOC(=O)c1c(C)[nH]c(C)c1S(=O)(=O)NCC(=O)NCc1ccc(C)cc1	.	/	.	/	.
O=C(NNCS(=O)(=O)O)c1ccncc1	/	.	/	.	/
COc1ccc2c(c1)Cc1sc(NC(=O)c3cccc(C)c3)nc1-2	13µM	/	.	/	16µM[quencher]
O=C(O)c1ccccc1-c1c2ccc(=O)cc-2oc2cc(O)ccc12	?	.	.	.	.
O=CNc1ccc(OC(=O)c2cncc(Br)c2)cc1	/	.	/	.	/
CCn1nnc(NC(=S)NC(=O)c2ccc(-c3cccc(Cl)c3)o2)n1	?	0.282µM	.	2.82µM	.
CCCCN(C)CCNC(=O)C1CCCN(S(=O)(=O)c2ccc3c(c2)oc(=O)n3C)C1 (configuration not stated)	.	/	.	/	.
CC1CCN(C2=NC(=O)/C(=C/c3ccccc3F)S2)CC1	/	.	/	.	/
SMILES	Tau fibril ThT	RORg inh	Tau fibril FP	Gal4-VP16 FLuc	Tau fluor counter
COc1ccccc1CC(=O)N1CCN(c2ccccc2F)CC1	/	.	/	.	/
O=C1CS/C(=N/N=C/c2c[nH]c3ccccc23)N1	/	.	.	.	.
COc1ccc(NC(=S)NNC(=O)CCn2cc([N+](=O)[O-])cn2)cc1	.	.	.	.[10 µM]	.
Oc1c(Cl)cc(CN2CCCCC2)c2cccnc12	/	4.47µM	/	3.55µM	/
CN(C)C(=O)c1ccc(-c2cc(NCc3cccnc3)ncn2)cc1	/	.	/	.	/
Cc1cc(-n2c(C)cc(C(=O)CCl)c2C)no1	.	6.3µM	.	?	.
CCOc1ccc(C(=O)NC(=S)Nc2ccccc2N2CCC(C)CC2)cc1[N+](=O)[O-]	.	1µM	.	3.2µM	?
O=[N+]([O-])c1cccc(NC(=S)Nc2nc(-c3ccc(Cl)cc3Cl)cs2)c1	/	2µM	/	3.2µM	/
Cc1[nH]c2ccccc2c1C(=O)COC(=O)c1c(-c2c(F)cccc2Cl)noc1C	.	.	14µM	.	?
Oc1ccccc1-c1cc(-c2ccco2)[nH]n1	.	?	.	?	?
O=C(Cc1ccc(Cl)cc1)NNC(=S)NC(=O)c1cccnc1	.	?	.	.	.
CCn1cc(C(=O)NC(=S)Nc2ccccc2Br)cn1	/	7.1µM	/	10µM	/
COc1ccc(-c2csc(NC(=S)NC(=O)/C=C/c3ccco3)n2)cc1OC	?	7.94µM	.	14.1µM	.
CCCc1nc(SCc2cc(=O)c3ccc(C)c(C)c3[nH]2)n[nH]1	.	/	.	/	.
NNc1nc(Nc2ccccc2)nc(Nc2ccccc2)n1	.	16µM	?	.	?
O=c1[nH]c(CSc2nnc(COc3ccccc3)n2-c2ccccc2)nc2ccccc12	.	13µM	.	?	.
CCCc1nc2nc(C)c(NS(=O)(=O)c3ccc([N+](=O)[O-])cc3)c(=O)n2[nH]1	/	.	/	.	/
CCCCn1c(N)c(N(CCOC)C(=O)CSc2n[nH]c(-c3ccc(OC)cc3)n2)c(=O)[nH]c1=O	/	.	/	.	/
COc1ccc(C(=O)NNC(=S)NC2CCCCC2)cc1OC	.	7.94µM	.	?	.
CCCN(Cc1ccccc1)C(=S)Nc1ccc(C(C)=O)cc1	.	4.5µM	.	10µM	.
Cc1ccc(C)c(NC(=O)NCc2ccccn2)c1	/	.	/	.	/
Cc1cc(C)cc(Oc2ccccc2/C=N\O)c1	.	?	?	11.2µM	.
N/C(=N\OC(=O)C(c1ccccc1)c1ccccc1)c1ccccn1	.	?	.	.	.
CCSc1nnc(NC(=O)CSc2nnc(CNC(=O)c3ccc(OC)c(OC)c3)o2)s1	.	17.8µM	.	?	.
CN(C)c1ccc(/C=C/c2ccc3c4ccccc4ccc3[n+]2-c2ccccc2)cc1	2µM	1.4µM	?	?	0.79µM[fluorescent]
SMILES	Tau fibril ThT	RORg inh	Tau fibril FP	Gal4-VP16 FLuc	Tau fluor counter
CCCCc1ccc(NC(=S)N2CCCC2)cc1	/	11µM	/	10µM	/
COc1ccc(NC(=S)NCCC(c2ccccc2)c2ccccc2)c(OC)c1	.	4µM	.	3.2µM	?
COC(=O)c1[nH]c2ccc(C)cc2c1NC(=O)CCN1CCN(Cc2ccc3c(c2)OCO3)CC1	.	.	.	?	.
COc1ccc(N2C(=O)CC(N3CCC(O)(c4cccc(C(F)(F)F)c4)CC3)C2=O)cc1 (configuration not stated)	.	2.5µM	.	?	.
CC(Oc1ccccc1)C(=O)Nc1nnc2n1CCS2 (configuration not stated)	.	/	.	/	.
Cc1ccc2oc(-c3cc(NC(=O)c4ccc5c(c4)OCCO5)cc(C)c3O)nc2c1	.	/	.	/	.
COc1ccc(/C=N/Nc2ncnc3c2[nH]c2ccccc23)c(OC)c1OC	.	.	.	.	.
COCC(C)N1C(=O)Cc2c1nc(N)c1c(N)nc(N3CCN(c4ccccc4F)CC3)c(C#N)c21 (configuration not stated)	25.1µM	.	?	.	?
CCC(C)NC(=O)C(=O)Nc1c2c(nn1-c1ccccc1)CS(=O)(=O)C2 (configuration not stated)	.	/	.	/	.
O=C1c2ccccc2C(=O)N1Cc1ccco1	.	.	.	.	.
